# Reference: article PMC4336329 (PLoS ONE, 2015)
# Among all 310,000 compounds or so, about 14,000 (4.5%) showed an effect of 50% or more. The effect is printed as a negative number. Shown is part of a subset that was picked to be rich in strong results.
# Biological target: human ether-à-go-go-related gene (hERG) potassium channel (human, UniProt Q12809)
# Test: primary screen, population patch clamp on CHO cells stably expressing hERG; higher = less effect of the substance
# 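Also: peak tail current of the secondary pulse compared with the same well before compound.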
# Chain of human ether-à-go-go-related gene (hERG) potassium channel (Q12809 whole entry, looked up): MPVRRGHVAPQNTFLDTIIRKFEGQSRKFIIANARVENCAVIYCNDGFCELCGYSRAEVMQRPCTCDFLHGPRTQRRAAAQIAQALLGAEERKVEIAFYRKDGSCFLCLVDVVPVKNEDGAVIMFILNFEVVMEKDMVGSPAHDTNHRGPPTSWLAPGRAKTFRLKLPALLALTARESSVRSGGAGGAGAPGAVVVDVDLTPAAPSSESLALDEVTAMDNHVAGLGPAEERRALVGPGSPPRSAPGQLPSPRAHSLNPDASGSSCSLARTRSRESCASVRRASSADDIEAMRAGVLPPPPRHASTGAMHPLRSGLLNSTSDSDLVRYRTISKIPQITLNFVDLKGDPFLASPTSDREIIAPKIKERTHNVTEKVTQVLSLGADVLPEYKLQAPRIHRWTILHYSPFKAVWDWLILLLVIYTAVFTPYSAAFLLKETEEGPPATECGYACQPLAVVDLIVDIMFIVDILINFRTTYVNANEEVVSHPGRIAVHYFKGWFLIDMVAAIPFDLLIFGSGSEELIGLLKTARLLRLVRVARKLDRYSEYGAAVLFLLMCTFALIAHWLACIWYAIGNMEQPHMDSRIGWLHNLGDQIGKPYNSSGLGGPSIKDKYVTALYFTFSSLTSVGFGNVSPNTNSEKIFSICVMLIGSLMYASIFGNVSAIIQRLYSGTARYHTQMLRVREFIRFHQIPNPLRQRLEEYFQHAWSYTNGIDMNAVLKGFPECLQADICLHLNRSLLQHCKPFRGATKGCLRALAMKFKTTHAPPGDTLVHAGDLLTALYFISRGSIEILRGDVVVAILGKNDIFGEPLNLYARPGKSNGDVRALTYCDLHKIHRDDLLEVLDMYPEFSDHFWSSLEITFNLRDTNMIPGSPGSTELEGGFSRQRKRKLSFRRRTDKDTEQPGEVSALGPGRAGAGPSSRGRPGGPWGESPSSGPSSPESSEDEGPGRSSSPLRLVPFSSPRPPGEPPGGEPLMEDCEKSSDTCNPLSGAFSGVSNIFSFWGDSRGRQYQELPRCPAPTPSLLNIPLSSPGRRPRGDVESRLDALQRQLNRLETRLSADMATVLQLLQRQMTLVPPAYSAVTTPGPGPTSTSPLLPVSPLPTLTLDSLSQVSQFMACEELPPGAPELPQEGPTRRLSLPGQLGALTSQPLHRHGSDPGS
row,SMILES,"hERG current change (%, negative = inhibition) at 10uM [%]"
1,C=CCNC(=O)CN1CCC(n2nnc3cc(C(F)(F)F)ccc32)CC1,-50.7
2,O=C(c1ccccc1Br)N1CCN(c2ccccn2)CC1,9.41
3,O=C(NNC(=S)Nc1ccc(Cl)cc1Cl)C1CC1,-24
4,Cc1sc(NC(=O)Cc2ccc3c(c2)OCO3)nc1-c1ccc2c(c1)CCN2C(=O)c1ccccc1F,-0.586
5,O=C(Cn1cnc2ccccc2c1=O)N1CCN(Cc2ccc3c(c2)OCO3)CC1,-14
6,CS(=O)(=O)N(CC(=O)N1CCCCCC1)c1cccc([N+](=O)[O-])c1,-32.7
7,CCOc1cc(CN2CCN(C(=O)Cc3ccccc3)CC2)ccc1OC.O=C(O)C(=O)O,-37.6
8,CC(C)NC(=O)CN(Cc1ccc2c(c1)OCO2)C(=O)CCC(=O)Nc1ccccn1,1.7
9,Cc1ccc(Oc2ncccc2/C=N/OCc2ccc(Cl)cc2Cl)cc1,14.7
10,CN(Cc1ccc(F)cc1)C(=O)c1cc(COc2ccc(F)cc2F)on1,1.65
11,Oc1ccc(/C=N/N(Cc2ccccc2)c2ccccc2)cc1,35.8
12,CC(=O)N1CCc2cc(S(=O)(=O)NCCC(=O)NC3CCCc4ccccc43)ccc21 (centres unmarked),2.54
13,CC(C)c1ccc(/C=C(\NC(=O)c2ccccc2)C(=O)NCCN2CCOCC2)cc1,-61
14,CCCSc1nc(-n2ncc(C#N)c2N)c2c3c(sc2n1)CCC(C)C3 (centres unmarked),5.45
15,Nc1nc(CSCCO)nc(Nc2ccccc2)n1,9.39
16,CCOc1ccc(S(=O)(=O)Nc2ccc(C(=O)NCc3ccncc3)cc2)cc1,-22.2
17,COc1ccc(S(=O)(=O)N2CCCC2CNC(=O)C(=O)NCc2ccc(C)cc2)cc1 (centres unmarked),-29.6
18,O=C(c1ccc(Cl)cc1)c1ccc(OCC(O)CN2CCCCC2)cc1 (centres unmarked),-75.1
19,Cc1cccc2cc(CN(CCCO)C(=O)Nc3ccccc3Cl)c(=O)[nH]c12,5.32
20,N#Cc1ccccc1N1CCN(C(=O)c2ccc(NC(=O)c3ccc(Br)o3)cc2)CC1,-18.9
21,CCOC(=O)N1CCC(N(CCCOC)C(=O)Nc2ccc(CC)cc2)CC1,-48.6
22,CCCN(CCC)CCCNc1ccc2nnc(-c3ccc(F)cc3)n2n1,-55.9

row,SMILES,"hERG current change (%, negative = inhibition) at 10uM [%]"
1,CCS(=O)(=O)Nc1ccc(-c2nnc(SCC(=O)c3ccc(NC(C)=O)c(OC)c3)o2)cc1,-23.8
2,CC(=O)Nc1ccc(N2CCN(c3ccc(F)cc3)CC2)cc1,18.4
3,CCCCN(CC)CCNC(=O)c1cn(-c2ccc(Cl)cc2)c(=O)c2ccccc12,-77.7
4,C=CCn1c(O)c(N=NC(=O)CNC(=O)c2ccco2)c2ccccc21,-4.55
5,O=C(CN1CCN(c2ccccc2F)CC1)NCc1ccc(Cl)cc1,-19.1
6,O=C(/N=C1\NC(=O)C(F)(C(F)(F)F)S1)NC1CCCCC1 (centres unmarked),13
7,Cc1nc2c(C(=O)N3CCN(c4ccccn4)CC3)cnn2c(C)c1Cc1cccc(Cl)c1,-43.4
8,Cc1ccc(N(CC(=O)N2CCN(c3ccc(F)cc3)CC2)S(=O)(=O)c2c(C)nn(C)c2C)cc1,-65.8
9,COc1ccccc1C(=O)C1CCCN(C(=O)C2CCCC2)C1 (centres unmarked),-6.06
10,CCCCCN(C(=O)COC(=O)CSc1ccc([N+](=O)[O-])cc1)c1c(N)n(CCCC)c(=O)[nH]c1=O,-40.5
11,C[C@H]1CCC(=O)N([C@H](CSc2ccccc2)Cc2ccccc2)CC1,-37
12,O=C(c1cc2ccccc2o1)N1CCN(C/C=C/c2ccccc2)CC1,-62.2
13,O=c1cc(CN2CCN(c3cccc(Cl)c3)CC2)c2cc3c(cc2o1)CCCC3,15.8
14,CC1(CC(=O)N/N=C/c2ccc(OCc3ccc(Cl)cc3Cl)cc2)OCCCO1,5.38
15,Cc1c2cnn(CC(=O)N3CCC4(CC3)OCCO4)c(=O)c2c(C)n1Cc1ccccc1F,6.7
16,CCOc1ccc(CC(=O)Nc2ccc(-c3ccc4nnc(C)n4n3)cc2)cc1,-40.4
17,CC(C)Nc1ccc(-n2nc3ccccc3[n+]2[O-])cc1,6.09
18,COc1ccccc1NC(=O)CSc1nnc(-c2ccoc2C)n1CCc1ccccc1,-64.8
19,CCCn1c(NC(=O)CCS(=O)(=O)c2ccc(C)cc2)nc2ccccc21,-24.2
20,O=C1CN(C(=O)c2ccccc2)C(c2ccccc2)c2cc(F)ccc2N1 (centres unmarked),-75.1
21,O=C(N/C(=C/c1cccc([N+](=O)[O-])c1)C(=O)N1CCCCC1)c1cccs1,-7.23
22,COc1ccc(NS(=O)(=O)c2ccc(N3CCCC3)c(NC(=S)Nc3cccc(S(=O)(=O)N(C)C)c3)c2)cc1,18.1
